Test results reported in PubChem BioAssay AID2685 (National Center for Advancing Translational Sciences (NCATS), 2010).
Among all 320,000 compounds or so, about 2,100 (0.66%) were called active. About 53% were inconclusive and are not listed. Calls follow the shape of the dose curve; as a rule, active = well fitted inhibition curve with a large enough effect in the signal ratio, with a control signal flat (not every such curve was filed as active); inconclusive = small, poorly fitted or top-dose-only effect, or effect the other way, or a change in a side signal; inactive = flat fitted curve, though single readings scatter; the % refers to the signal ratio. This excerpt belongs to a sample that is enriched for actives.

Assay: qHTS Assay for Lipid Storage Modulators in Drosophila S3 Cells;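 as to cell number change: cells counted by Cell Tracker Red CMTPX staining in the red channel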
Conditions: BODIPY lipid droplet fluorescence, 18-24 h, cells fed with added oleic acid; cell number change: measured here: cell count max response; series mostly up to 46.1 µM
Source text: NIH Molecular Libraries Probe Production Centers Network [MLPCN] NIH Chemical Genomics Center [NCGC] MLPCN Grant: 1 R03 MH085686-01 Assay Submitter (PI): Beller, Mathias; Max-Planck-Institut fur Biophysikalische Chemie NCGC Assay Overview: Storing lipids as a reservoir for energy or the anabolism of elementary metabolites is a common feature of probably all cells and is conserved from bacteria to humans. The universal cellular lipid storage organelle is the so-called lipid storage droplet (LD). Although ubiquitous, LDs share a simple structure composed of a hydrophobic core that harbors the storage lipids, which is shielded by a droplet-specific phospholipid monolayer to which proteins are attached. The current model of LD biogenesis involves an incorporation of the lipid core into the membrane leaflets of the endoplasmic reticulum (ER) followed by a subsequent budding-like maturation of a LD, which ultimately pinches off. Once released, LD volume can increase by localized lipogenesis or fusion of existing droplet. Storage lipids are re-mobilized enzymatically by lipase activity. Lipase regulation in the adipocyte is heavily studied and involves multiple components including catecholamine signaling, the LD-associated proteins Perilipin and comparative gene identification (CGI-58) and at least two lipases named hormone sensitive lipase (HSL) and adipocyte triglyceride lipase (ATGL). LD regulation outside of the adipocyte is poorly understood and only few components are known. However, there is an urgent need to learn more about ectopic fat depots as mislocalized storage of lipids, for example in the liver or muscle, is an eminent health problem associated with insulin resistance or the metabolic syndrome. We developed a laser-scanning cytometer assay to enable 1,536-well screening and combined the results of the small molecules screen with an RNAi database based on lipid storage.
Triacsin C (Sigma-Aldrich T-4540), an inhibitor of long-chain fatty acyl CoA synthetase that blocks synthesis of triglycerides, was used as a positive control for lipid under-storage. A total of 23 nL of compound solution of different concentrations were transferred to the assay plates using a Kalypsys pin tool equipped with a 1,536-pin array containing 10-nL slotted pins (FP1S10, 0.457-mm diameter, 50.8 mm long; V&P Scientific). One microliter of oleic acid (400 uM) was added, and the plate was lidded with stainless steel rubber gasket lined lids containing pinholes. […] Fluorescence was detected by excitation of the fluorophores with a 488-nm laser on an Acumen Explorer (TTP Lab Tech). The total intensity in channel 2 (500-530 nm) reflected lipid droplet accumulation. Cells were detected using channel 3 (575-640 nm) with 5-um width and 100-um depth filters. The ratio of the number of objects in PMT channel 2 over the number of objects in PMT channel 3 was also calculated. Percent activity was computed relative to an internal control (100% inhibited lipid droplet deposition due to the presence of 20 uM Triacsin C), which was added to 32 wells/plate.
Potency is read from the fitted curve at half-maximal effect.

Compound	Potency	cell number change
CS(=O)(=O)NCc1nnc2n1-c1ccc(Cl)cc1C(c1ccccc1)=NC2	inactive	13.6%
Cc1cc(NCCN)nc2ccccc12	inactive	15.7%
CCC(=NCCO)c1c(O)n(-c2ccccc2)c(=O)[nH]c1=O	20.6 µM (active)	-16.7%
O=C1N(c2ccccc2)C(c2cccnc2)N2CCCN12 (configuration not stated)	inactive	-11.1%
CCOP(=O)(OCC)C(NC(=O)c1ccccc1)=C(Cl)Cl	inactive	12%
CCC(=NCc1ccco1)c1c(O)n(-c2ccccc2)c(=O)[nH]c1=O	inactive	12.1%
OC1(CN2CCOCC2)C2CC3CC(C2)CC1C3 (configuration not stated)	8.2 µM (active)	-6.79%
O=C(Nc1ccc(Cl)cc1C(=O)c1ccccc1)c1ccco1	inactive	16.6%
COC(=O)C1=C(c2ccc(-c3ccccc3)c(F)c2)C[C@@H]2CC[C@H]1N2C(=O)NC1Cc2ccccc2C1	7.31 µM (active)	-24.5%
CC(=O)Nc1ccccc1OC(=O)N1CCOCC1	18.4 µM (active)	
O=c1[nH]c(=O)n(C2CCCCC2)c(O)c1C=NCCCn1ccnc1	inactive	17.5%
CCOC(=O)c1c(C=O)c2ccccc2n1Cc1ccccc1	inactive	3.55%
O=C1Nc2ccc(Br)cc2C(c2ccccc2)=NC1O (configuration not stated)	inactive	22.1%
COc1ccc(Oc2c(C)oc3cc(OC(=O)N(C)C)ccc3c2=O)cc1	inactive	27.6%
COC(=O)C1=C(c2ccc3ccccc3c2)C[C@@H]2CC[C@H]1N2C(=O)NC1Cc2ccccc2C1	inactive	-10.8%
FC(F)(F)c1ccc(CNCCc2ccc3c(c2)OCO3)cc1	inactive	20.8%
CN(C)c1ccc(NC(=O)CN2C(=O)CN=C(c3ccccc3)c3cc(Cl)ccc32)cc1	inactive	4.79%
COc1ccc(C(=O)C(C)(C)NO)cc1	3.26 µM (active)	-1.48%
COc1ccc(C(=O)C2CCCN(Cc3ccc(C)s3)C2)c(OC)c1 (configuration not stated)	inactive	-6.83%
COc1ccccc1C(=O)C1CCCN(Cc2cnc(C)s2)C1 (configuration not stated)	inactive	3.73%
CCCCOc1ccc(CC2C(=O)N(C)C(=O)N(C)C2=O)cc1	inactive	-19.6%
CN1C(=O)/C(=C/c2cccn2-c2ccc3ccccc3c2)C(=O)NC1=S	3.26 µM (active)	-19%
COc1cccc2cc(-c3cc(=O)oc4ccc(OC(=O)N(C)C)cc34)oc12	inactive	-3.98%
O=C(Nc1ccccc1OC(=O)N1CCCCC1)N1CCCCC1	inactive	3.87%
Cc1ccccc1-[n+]1c(-c2ccccc2)cc(-c2ccccc2)cc1-c1ccccc1	23.1 µM (active)	

Compound	Potency	cell number change
COc1cc(/C=C2\C(=O)NC(=O)N(c3ccc(C)cc3)C2=O)cc(OC)c1O	inactive	15%
CCOP(=S)(NN(Cc1ccccc1)C(=O)c1ccccc1)OCC	6.51 µM (active)	-8.12%
CC(=NC1CCN(Cc2ccccc2)CC1)c1c(O)n(C)c(=O)n(C)c1=O	29.1 µM (active)	4.54%
CC1(C)C2CC=C(CN3CCOCC3)C1C2 (configuration not stated)	inactive	1.35%
CCC(=NCCO)c1c(O)n(-c2ccc(Cl)cc2)c(=O)[nH]c1=O	inactive	11.3%
CCCCCCn1c(=O)c(C(=O)Nc2ccncc2)c(O)c2ccccc21	inactive	15.2%
COC(=O)C1=C(c2ccc(-c3ccccc3)c(F)c2)C[C@@H]2CC[C@H]1N2C(=O)NCCOc1ccccc1	inactive	-7.31%
O=C(Nc1ccc(OC(=O)N2CCCC2)cc1)N1CCOCC1	inactive	2.4%
CCCCn1c(O)c(C(C)=NCCc2ccccc2)c(=O)[nH]c1=O	inactive	
CC(=O)O[C@@H]1[C@H]2CC[C@@H]3[C@]1(C[C@@H](OC(C)=O)[C@@]1(O)C([C@@H]4O[C@@H]4C1(C)C)[C@]3(C)O)C[C@@]2(C)O (some centres not stated)	inactive	-2.47%
Cc1cc(OCC(=O)NCc2ccncc2)c2c3c(c(=O)oc2c1)CCC3	inactive	-10.8%
Cc1cc(O)c2c(c1)C(=O)C13C(=C2O)C(=O)[C@H]2[C@@H](O)[C@@H]1[C@H]1[C@H](O)[C@@H]3C(=O)C3=C(O)c4c(O)cc(C)cc4C(=O)C312 (some centres not stated)	9.2 µM (active)	19.8%
CCN(CC)CCN=Cc1c(O)n(C2CCCCCC2)c(=O)[nH]c1=O	18.4 µM (active)	-10.3%
CCCNS(=O)(=O)c1ccc(OCC(=O)N2CCN(Cc3ccc4c(c3)OCO4)CC2)c(C)c1	inactive	-6.04%
CC(C)N1CCC2(CC1)NC(CO)(CO)CO2	inactive	2.89%
O=C(Nc1ccc(Br)cc1)c1nn(C23CC4CC(CC(C4)C2)C3)cc1Br	inactive	0.69%
Cc1ccc2c(c1)C1CN(C)CCC1N2C(=O)c1cccnc1Cl (configuration not stated)	inactive	-4.72%
O=C(Nc1ccc(Cl)cc1C(=O)c1ccccc1Cl)c1ccco1	inactive	-6.61%
O=C(O)C(O)(c1ccccc1)C1CCCCC1 (configuration not stated)	inactive	-9.04%
CN(C(=O)CNC(=O)OCc1ccccc1)c1ccc(Br)cc1C(=O)c1ccccc1Cl	inactive	9.34%
COc1ccc2ccc(O)c(CN3CC=C(c4ccccc4)CC3)c2c1	inactive	13.7%
O=C(CN1C(=O)CN=C(c2ccccc2)c2ccccc21)NCc1ccco1	inactive	7.88%
CN1C(=O)C(Cc2cccs2)C(=O)N(C)C1=O	inactive	1.68%
CCOC(=O)C1(CCc2ccccc2)CCN(Cc2csc(C(C)=O)c2)CC1	inactive	3.18%
COC(=O)C1=C(c2ccccc2OCc2ccccc2)C[C@@H]2CC[C@H]1N2C(=O)NCc1ccc(OC)cc1	inactive	-4.45%
